The whole screen tested about 220,000 compounds, of which about 880 (0.4%) were called active. The sample holds actives, similar compounds and a random draw of the others, so the mix is not that of the screen.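 Rule for the calls: active = cell killing above 50% in the first pass at 4 µM, then a duplicate retest at 5 µM averaging 50% or more; inactive = the rest.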
Assay: PPC-1 cell viability loss under TRAIL – PPC-1 cells, ATPLite luminescence, uHTS, TRAIL potentiator project, primary screen (AID 1443);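 note: plate controls were cells with TRAIL plus DMSO for no effect and medium-only wells lacking cells for full effect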
Conditions: PPC-1 cells + TRAIL, hits give high values; at 4 µM unless noted
In the case of COc1cccc(-c2nc3ccc(N4CCN(C)CC4)cc3[nH]2)c1, the cell killing (% activity) is reported as 85.4% [at 5 µM] (active).
For O=C1CC(=O)N(Cc2ccccc2)C(=O)N1CCCCCCN1C(=O)CC(=O)N(Cc2ccccc2)C1=O, the cell killing (% activity) was 12.3% (inactive).
For Cc1nc2ccc(N3CCN(C)CC3)cc2nc1C, the cell killing (% activity) was -0.5% (inactive).
For CN1CCN(c2cc(N3CCNCC3)ccc2[N+](=O)[O-])CC1, the cell killing (% activity) was 3.5% (inactive).
With COc1ccc(C2N3CC(C)(C)CN23)cc1 (stereo not given) the cell killing (% activity) was 15.2% (inactive).

— PubChem BioAssay AID1443 (Sanford-Burnham Center for Chemical Genomics, 2008)
